A short description of assay [1]: cAMP Responsive Elements (CRE) small molecule antagonists, cell-based qHTS assay: qHTS cell viability counter screen (AID 2060913). Note: nearly all actives have a fitted effect of over 40% in size. The note with it: CRE-bla HEK293T viability, CellTiter-Glo luminescence, 5 h; series mostly up to 92.4 µM. The essentials: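 Viability of NKH477-stimulated (0.25 uM final) CRE-bla HEK293T cells is measured by CellTiter-Glo luminescence following 3 hrs compound exposure at 37 C.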

The nature of assay [2]: cAMP Responsive Elements (CRE) small molecule agonists, cell-based qHTS assay: qHTS cell viability counter screen (AID 2060914). Note: nearly all actives have a fitted effect of over 50% in size. The following applies: CRE-bla HEK293T viability, CellTiter-Glo luminescence, 5 h; series mostly up to 92.4 µM. The essentials:
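Cytotoxicity was measured as ATP luminescence (CellTiter-Glo, 30 min at room temperature) in the same wells as the CRE-bla FRET read-out. HEK293T CRE-bla cells had 3 h compound exposure at 37C/5% CO2.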

Our source for the Potency values is PubChem BioAssay (Tox21).

Records with an inconclusive call do not appear. Entries that show only a call come without a potency. Activity calls are given as the source filed them. Calls come from the whole dose curve; as a rule, active = well fitted cell-killing curve with a large enough effect in the repeat runs; inconclusive = weak or mixed curves, or effect the other way; inactive = flat fitted curve, though single readings scatter.

As for `CN1COCN(Cc2cnc(Cl)s2)/C1=N\[N+](=O)[O-]`, the Potency entry in assay [1] and in assay [2] was “inactive” throughout.
Regarding `Nc1ccc(Br)cc1`, the Potency result in assay [1] and in assay [2] was “inactive” in each case.
For the compound `CC(C)(C)C(=O)Cl`, the Potency entry in assay [1] and in assay [2] was “inactive” each time.
Consider `CC(C)(C1CCC(O)CC1)C1CCC(O)CC1` (centres undefined), for which the Potency entry in assay [1] and in assay [2] was “inactive” in each case.
For `CN(C)N`, the Potency result in assay [1] and in assay [2] was “inactive” each time.
Regarding `C[C@]12CC[C@H]3[C@@H](CCC4=CC(=O)CC[C@@H]43)[C@@H]1CC[C@@H]2O`, the Potency entry in assay [1] and in assay [2] was “inactive” throughout.
Turning to `N#Cc1ccc(O)cc1`, the Potency result in assay [1] and in assay [2] was “inactive” in each case.
For `CNC(=O)Oc1cc(C)cc(C(C)C)c1`, the Potency result in assay [1] and in assay [2] was “inactive” each time.
In the case of `Nc1ccncc1`, the Potency result in assay [1] and in assay [2] was “inactive” each time.
As to `Oc1c(Cl)c(Cl)cc(Cl)c1Cl`, the Potency entry in assay [1] and in assay [2] was “inactive” each time.
On to `C=CCOC(Cn1ccnc1)c1ccc(Cl)cc1Cl` (centres undefined), for which the Potency result in assay [1] and in assay [2] was “inactive” each time.
For `Cl/C=C\CCl`, the Potency entry in assay [1] and in assay [2] was “inactive” throughout.
For `COc1cc2c(cc1OC)[C@@]13CCN4CC5=CCO[C@H]6CC(=O)N2[C@H]1[C@H]6[C@H]5C[C@H]43`, the Potency result in assay [1] and in assay [2] was “inactive” in each case.
For the compound `C=C(C)CCl`, the Potency result in assay [1] and in assay [2] was “inactive” each time.
As to `O=C(CBr)Nc1ccc(Cl)cc1C(=O)c1ccccc1F`, the Potency entry in assay [1] and in assay [2] was “inactive” throughout.
Take `O=c1oc2ccccc2c(O)c1C1CCCc2ccccc21` (centres undefined): the Potency result in assay [1] and in assay [2] was “inactive” in each case.
`CCCC(=O)Cl`: the Potency result in assay [1] and in assay [2] was “inactive” throughout.
As for `CCOP(=S)(OCC)Oc1ccc(Cl)cc1Cl`, the Potency entry in assay [1] and in assay [2] was “inactive” in each case.
Consider `[Cl-].[Cl-].[Cl-].[Yb+3]`, for which the Potency result in assay [1] and in assay [2] was “inactive” in each case.
On to `CON(C)C(=O)Nc1ccc(Br)cc1`, for which the Potency entry in assay [1] and in assay [2] was “inactive” each time.
In the case of `ClC1=C(Cl)C2(Cl)C(CBr)CC1(Cl)C2(Cl)Cl` (centres undefined), the Potency entry in assay [1] and in assay [2] was “inactive” throughout.
In the case of `COP(=O)(NC(C)=O)SC` (centres undefined), the Potency result in assay [1] and in assay [2] was “inactive” in each case.
